Among the data in PubChem BioAssay (NCATS) are outcome, Potency and max response values, retold here.

Each structure is given as a SMILES string. “And” between values parts separate entries of the source, which are not always exact repeats. Equal values may be shown once. Records with an inconclusive call do not appear. More than one record can exist for a structure, and the calls need not agree. The source made the active and inactive calls. Calls follow the shape of the dose curve; as a rule, active = well fitted curve in the direction sought with a large enough effect; inconclusive = small, poorly fitted or top-dose-only effect, or another doubt; inactive = no such curve, though single readings can be large; an effect the other way counts as inactive or inconclusive.

For test [1], the system named is NIH3T3. The experiment in a line: Cytotoxic Profiling of Annotated Libraries Using Quantitative High-Throughput Screening (AID 1296008). Also: nearly all actives have a fitted effect of over 60% in size. The settings on record: Five cell lines viability, CellTiter-Glo ATP luminescence, 48-72 h; max response: stronger effect = lower value. The procedure, abridged: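 Compounds were pin-transferred onto cells and incubated 48 or 72 hr at 37 degree Celsius, 95% humidity. CellTiter-Glo was added, plates sat 10 min at room temperature, then ATP-coupled luminescence was imaged as the viability read-out.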
(In general: ATP-based viability assays read luminescence as a measure of living cells.)

The next test has as its system HACAT. The experiment in a line: qHTS assay to identify novel small-molecules to repurpose for Merkel cell carcinoma treatment (AID 1296009). Also: nearly all actives have a fitted effect of over 60% in size. Also: potency is read from the fitted curve at half-maximal effect. The settings on record: MCC and control cell lines, CellTiter-Glo viability, 72 h; at 44.8 µM (top of the series) unless noted. The method in brief:
(§1)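 qHTS format: cells treated with library compounds in DMSO across 8 (NPC) or 11 (MIPE) concentrations. Readout after 72 hr at 37 degree celsius was CellTiter-Glo luminescence.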
(qHTS replaces the single test concentration by a dilution series.)

A further test concerns MCC-13. The description is as above. Particulars: MCC and control cell lines, CellTiter-Glo viability, 72 h; series mostly up to 46 µM. The method in brief: as §1
In a further test the test system is MCC-26. The description is as above. Particulars: MCC and control cell lines, CellTiter-Glo viability, 72 h; series mostly up to 46 µM. The method in brief: as §1
Another test deals with MKL-1. The test is described as above. Particulars: MCC and control cell lines, CellTiter-Glo viability, 72 h; series mostly up to 46 µM. The method in brief:
as §1

For another test, the system named is MKL-2. Described as above. The settings on record: MCC and control cell lines, CellTiter-Glo viability, 72 h; series mostly up to 46 µM. The method in brief:
as §1

Test [2] concerns NIH3T3. The description is as above. The settings on record: MCC and control cell lines, CellTiter-Glo viability, 72 h; at 44.8 µM (top of the series) unless noted. The method in brief:
as §1

For a further test, the system named is UISO. The test is described as above. The settings on record: MCC and control cell lines, CellTiter-Glo viability, 72 h; series mostly up to 46 µM. The procedure, abridged: as §1
A further test relates to WaGa. The description is as above. Particulars: MCC and control cell lines, CellTiter-Glo viability, 72 h; series mostly up to 46 µM. The method in brief: as §1
The subject of the next test is C33A. The experiment in a line: Primary qHTS to identify gynecologic anti-cancer compounds using libraries of approved drugs and bioactive compounds (AID 1345084). Also: nearly all actives have a fitted effect of over 55% in size. Particulars: Gynecologic cancer cell panel viability, ATPlite luminescence, 48 h; series mostly up to 57.5 µM. The procedure, abridged: (§2)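 Cells, 1,000 per well, were allowed to settle for 16 h at 37 C before compound addition. Five concentrations were tested for 48 h, and viability was read by ATPlite luminescence after 15 min at room temperature.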

The test system of a further test is CASKI. Described as above. The settings on record: Gynecologic cancer cell panel viability, ATPlite luminescence, 48 h; series mostly up to 57.5 µM. The procedure, abridged: as §2
Another test concerns Es-2. Described as above. Particulars: Gynecologic cancer cell panel viability, ATPlite luminescence, 48 h; series mostly up to 57.5 µM. The method in brief: as §2
A further test concerns HeLa. The test is described as above. The settings on record: Gynecologic cancer cell panel viability, ATPlite luminescence, 48 h; series mostly up to 57.5 µM. The procedure, abridged: as §2
Test [3] concerns Hek293T. The test is described as above. The settings on record: Gynecologic cancer cell panel viability, ATPlite luminescence, 48 h, control line for the selectivity index; series mostly up to 57.5 µM. The procedure, abridged: as §2
A further test concerns JEG-3. The test is described as above. The settings on record: Gynecologic cancer cell panel viability, ATPlite luminescence, 48 h; series mostly up to 57.5 µM. The method in brief: as §2
In a further test the test system is OV90. Described as above. The settings on record: Gynecologic cancer cell panel viability, ATPlite luminescence, 48 h; series mostly up to 57.5 µM. The procedure, abridged:
as §2

In the next test the test system is PA-1. The test is described as above. The settings on record: Gynecologic cancer cell panel viability, ATPlite luminescence, 48 h; series mostly up to 57.5 µM. The procedure, abridged:
as §2

The subject of the next test is CAOV3. The description is as above. Particulars: Gynecologic cancer cell panel viability, ATPlite luminescence, 48 h; series mostly up to 57.5 µM. The method in brief:
as §2

For the next test, the system named is SKOV3. Described as above. The settings on record: Gynecologic cancer cell panel viability, ATPlite luminescence, 48 h; series mostly up to 57.5 µM. The procedure, abridged:
as §2

Test [4] has as its system HEK293T. The experiment in a line: qHTS assay to identify novel small-molecules to repurpose for Merkel cell carcinoma treatment (AID 1296009). Also: nearly all actives have a fitted effect of over 60% in size. Also: potency is read from the fitted curve at half-maximal effect. Particulars: MCC and control cell lines, CellTiter-Glo viability, 72 h; at 44.8 µM (top of the series). The procedure, abridged: as §1
% is scaled to controls: 0 for no effect and ±100 for the full control effect.

As for `CC(C)(C)NCC(O)c1ccc(O)c(CO)c1` (stereo not given), the compound was called inactive in the test with NIH3T3 [1], in the test on HACAT and in the test on NIH3T3 [2]. Moreover, the Potency entry in the test on MCC-13, in the test on MCC-26, in the test with MKL-1, with MKL-2, in the test with UISO and in the test on WaGa was “inactive” throughout. The Potency entry with C33A, in the test on CASKI, in the test with Es-2, in the test with HeLa, in the test on Hek293T [3] and in the test on JEG-3 was “inactive” each time. Moreover, the Potency result in the test on OV90 and with PA-1 was “inactive” in each case.
With `OC[C@H](Cc1ccccc1)Nc1nc(Oc2ccc3c(c2)CCC3)nc2c1ncn2Cc1ccc(-c2ccccc2)cc1`, the max response in the test with NIH3T3 [1] is 1.2% (inactive). For the same compound, the outcome with HACAT was inactive. Moreover, the Potency entry in the test on MCC-13, in the test on MCC-26, with MKL-1 and with MKL-2 was “inactive” each time.
`CCOc1cc(C=C2C(=O)N(c3ccccc3)N=C2C)cc(Cl)c1OCC(=O)OC`: the max response in the test on NIH3T3 [1] was -3.61% (inactive). Besides, the outcome in the test on HACAT was inactive. The Potency entry in the test with MCC-13, in the test on MCC-26, with MKL-1, with MKL-2, in the test with UISO and with WaGa was “inactive” each time.
Consider `Fc1ccc(Cl)cc1-c1nc(Nc2ccncc2)c2nccnc2n1`, for which, in the test with NIH3T3 [1], the max response is -15.4% (inactive). Also, in the test with HACAT, the result was inactive. The Potency entry with MCC-13, in the test with MCC-26, with MKL-1, with MKL-2, in the test with UISO and in the test on WaGa was “inactive” throughout.
Consider `O=c1[nH]cnc2[nH]ncc12`, for which the max response with NIH3T3 [1] is 4.86% (inactive) and -3.07% (inactive). In addition, the compound was called inactive in the test on HACAT. For the same compound, the Potency result in the test on MCC-13, with MCC-26, in the test on MKL-1, in the test with MKL-2, with UISO and in the test on WaGa was “inactive” in each case. In addition, the Potency entry in the test on C33A, in the test with CAOV3, in the test on CASKI, in the test on Es-2, with HeLa and in the test with JEG-3 was “inactive” throughout. Besides, the Potency result in the test on OV90, in the test with PA-1 and with SKOV3 was “inactive” throughout.
`Cc1cn[nH]c1`: the max response in the test with NIH3T3 [1] is 3% (inactive). For the same compound, the outcome in the test with HACAT and with HEK293T [4] was inactive. In addition, the Potency entry in the test on MCC-13, in the test on MCC-26, with MKL-2, in the test on C33A, in the test with CAOV3 and with CASKI was “inactive” throughout. Further, the Potency entry in the test with Es-2, with HeLa, in the test with Hek293T [3], in the test on JEG-3, with OV90 and in the test with PA-1 was “inactive” each time. The Potency result in the test with SKOV3 was “inactive”. Also, the Potency result with MKL-1 is “inactive and 5.9 µM (active)”; in the test with UISO, “inactive and 2.96 µM (active)”; in the test on WaGa, “inactive and 1.87 µM (active)”.
With `CCC(C)n1ncn(-c2ccc(N3CCN(c4ccc(OC[C@H]5CO[C@](Cn6cncn6)(c6ccc(Cl)cc6Cl)O5)cc4)CC3)cc2)c1=O` (stereo not given in full), the max response in the test on NIH3T3 [1] is -7.51% (inactive). For the same compound, the outcome with HACAT was inactive. The Potency entry in the test on MCC-13, with MCC-26, in the test on MKL-1, in the test on MKL-2, in the test on UISO and in the test on WaGa was “inactive” throughout. Besides, the Potency result in the test on C33A, with CASKI, in the test with Es-2, in the test with HeLa, in the test on Hek293T [3] and with JEG-3 was “inactive” throughout. The Potency entry with OV90, in the test on PA-1 and in the test on SKOV3 was “inactive” throughout.
Turning to `O=c1n(CCCN2CCN(c3cccc(Cl)c3)CC2)nc2ccccn12`, in the test with NIH3T3 [1], the max response was 3.22% (inactive) and 3% (inactive). In addition, the outcome with HACAT was inactive. Moreover, the Potency result in the test on MCC-13, in the test on MCC-26, in the test on MKL-1, in the test on MKL-2, in the test on UISO and in the test on WaGa was “inactive” throughout. In addition, the Potency result in the test with C33A, in the test on CAOV3, in the test on CASKI, with Es-2, in the test on HeLa and in the test on Hek293T [3] was “inactive” in each case. Besides, the Potency entry in the test on JEG-3, in the test with OV90, with PA-1 and in the test on SKOV3 was “inactive” in each case.
